In PubChem BioAssay (NCATS):
Where “and” joins values, the source holds several entries; their conditions need not be identical. Identical values can stand only once. Inconclusive results are not listed. Calls of active or inactive are those of the source. Calls follow the shape of the dose curve; as a rule, active = well fitted curve in the direction sought with a large enough effect; inconclusive = small, poorly fitted or top-dose-only effect, or another doubt; inactive = no such curve, though single readings can be large; an effect the other way counts as inactive or inconclusive.

Key:
[1] = Viability qHTS for spleen associated tyrosine kinase inhibitor (SYKi) naive MV4-11 cells (AID 1963823); conditions: MV4-11 AML viability, CellTiter-Glo luminescence, 72 h; series mostly up to 45 µM; also: nearly all actives have a fitted effect of over 40% in size
Method in brief: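 Viability of MV4-11 AML cells lacking prior SYK inhibitor exposure is scored by CellTiter-Glo luminescence following 72 hr compound incubation at 37 C, 5% CO2, seeded at 500 cells per well.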

[2] = Viability qHTS for spleen associated tyrosine kinase inhibitor (SYKi) drug resistant MV4-11 cells (AID 1963824); conditions: SYKi-resistant MV4-11 viability, CellTiter-Glo, 72 h; series mostly up to 45 µM; also: nearly all actives have a fitted effect of over 35% in size
Method in brief: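 CellTiter-Glo luminescence, read 10 min after reagent addition, reports viability after a 72 hr compound exposure. Cells are an MV4-11 line made resistant to SYK inhibition, seeded at 500 per well onto compound-containing plates.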

[3] = Cellular viability qHTS for adrenocortical cancer (ACC) cell line NCI-H295R (AID 1963990); conditions: CellTiter-Glo ATP luminescence, 48 h; series mostly up to 46.1 µM; also: nearly all actives have a fitted effect of over 60% in size
Method in brief: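 Luminescent ATP read-out (CellTiter-Glo, 20 min RT) after 48 h drug exposure of NCI-H295R cells; a titration up to 46 uM final. Data normalized to doxorubicin (100% inhibition) and DMSO (0%); 4-parameter fit gives IC50, max response.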
Potency is read from the fitted curve at half-maximal effect.

SMILES | Potency [1] | Potency [2] | Potency [3]
CCNC(=O)NCc1cccc(Cl)c1 | inactive | inactive | inactive
O=C(Nc1ncc(SCCN2CCCC2)s1)[C@]1(c2ccc(S(=O)(=O)C3CC3)cc2)C[C@H]1C1CCCCC1 | 7.42 µM (active) | 8.33 µM (active) | 7.08 µM (active)
Cc1cc(=O)[nH]c(=S)[nH]1 | inactive | inactive | inactive
O=C(NOCCO)c1ccc2cncn2c1Nc1ccc(I)cc1F | 2.06 µM (active) | 0.105 µM (active) | inactive
Cc1c(C)n(Cc2ccccc2)c2ccc(C(=O)OCCN(C)C)cc12 | 11.9 µM (active) | 11.9 µM (active) | 23.1 µM (active)
C[C@@]12C(=O)OC(=O)[C@]1(C)[C@H]1CC[C@@H]2O1 | 2.63 µM (active) | 2.63 µM (active) | 3.98 µM (active)
CCOC(=O)c1ccc(N)cc1 | inactive | inactive | inactive
N#C/C(=C\c1ccc(O)c(O)c1)C(=O)NCc1ccccc1 | 13.2 µM (active) | 9.2 µM (active) and 16.6 µM (active) | inactive
Cc1ccc(Nc2ncc3c(n2)N(C)C(=O)N(c2cc(NC(=O)c4cccc(C(F)(F)F)c4)ccc2C)C3)cn1 | 0.0148 µM (active) | 0.013 µM (active) | inactive
Cc1onc(-c2c(Cl)cccc2Cl)c1C(=O)Cl | inactive | inactive | inactive
O=C(c1ccc(Nc2nc(C3CC3)cn3c(-c4cn[nH]c4)cnc23)c(F)c1)N1CCOCC1 | 1.05 µM (active) | 1.66 µM (active) | 7.94 µM (active)
COC(=O)C1=C(C)NC(C)=C(C(=O)OCC(C)C)C1c1ccccc1[N+](=O)[O-] (stereo unspecified) | 10.6 µM (active) | 10.6 µM (active) | 16.4 µM (active)
